Experimental data taken from the OligoGym collection.

These sequences were tested against GAA (assay: pooled miR-30 sensor sort-seq; sequence = guide strand). Conditions: shRNA.
Also: reference of the scale not given here.

Row | Sequence | sensor-assay potency score (higher = more potent)
1 | TTCATGTCAATCCACATGCCGT | -0.999
2 | TTGTTGAACGTGAAGTCCCTCC | 0.0246
3 | TTCACGATCGTGTTATTCCTGG | -0.238
4 | TTAAGATTTAGAATCTCCCAAG | -0.492
5 | TTGTGCAGGTTGTAGTGTGTGG | -0.0928

Each sequence was assayed against GAB3 in the same assay as above. Conditions: shRNA.

Row | Sequence | sensor-assay potency score (higher = more potent)
6 | TTATTCTGAAATTCCTTCCGAA | 0.459
7 | TTGCAGACCTGACTGATGCTGT | 0.324
8 | TAGTACTCCAAGACATCGGGGT | 0.697
9 | TTTCGATGTAGCTTTCTTCGTC | 0.694
10 | TTGACCTGTGTTGACCATCAGT | -0.72
